Consider 90 compounds from PubChem BioAssay AID588501 (NMMLSC, 2011).

Each structure is given as a SMILES string. Out of some 360,000 compounds screened, about 420 (0.12%) were called active. No stated cut-off is given here; in the data, active means inhibition above about 30%; inconclusive means no clear call, values can overlap the other calls; inactive means below that. For the sample, actives were picked, then their nearest neighbours and some compounds at random.

The assay concerns the target Lethal factor (Bacillus anthracis) (UniProt P15917). In words: anthrax lethal factor cleavage blockers – biochemical, multiplex microsphere, MLPCN library, primary screen (AID 588501). Further: plate controls were buffer without enzyme for full effect and enzyme alone for no effect. As to conditions: multiplex microsphere protease cleavage assay, LF; at 10 µM; stronger effect = higher value.
In the case of `CC(=NNC(=S)N1CCCCCC1)c1ccccn1`, the inhibition was 50% (active).
In the case of `COc1ccc(OCC(=O)NCCc2ccc(S(N)(=O)=O)cc2)cc1` it was -1.2% (inactive); in that of `CC(C)c1c(O)nc(SCCOc2ccc(Cl)cc2)[nH]c1=O`, -0.5% (inactive); in that of `O=S(N1CCCCCC1)C12CC3CC(CC(C3)C1)C2` (stereo not given), -5.3% (inactive).
In the case of `COc1ccc(CCNC(=O)CN(c2ccccc2)S(C)(=O)=O)cc1` it was 3.6% (inactive); in that of `Clc1ccc(Cn2ncc3c(NCc4cccnc4)ncnc32)cc1`, -6.4% (inactive).
In the case of `CCCn1nnnc1NC(=O)COc1ccc(Cl)cc1C` it was -6.9% (inactive).
In the case of `COC(=O)c1ccc2nc(-c3ccc(C)cc3)c(Cc3ccc(OC)cc3C)n2c1`, the inhibition was 2.1% (inactive).
Under `O=C(c1ccc(F)cc1)n1c(=S)nc2ccccn21` stands -9.4% (inactive); under `Cc1onc(-c2ccccc2Cl)c1C(=O)NCCn1ccc2ccccc21`, 53.9% (active).
Turning to `COc1c(C(=O)N2CCCC2)ccc2ccccc12`, the inhibition was 2.3% (inactive).
In the case of `COc1cc(S(=O)(=O)N2CCN=C2c2ccccc2)ccc1Cl` it was -0.6% (inactive).
In the case of `COC(=O)Cc1ccc(N(Cc2ccccc2F)S(=O)(=O)c2ccc(Br)cc2)cc1` it was -0.1% (inactive); in that of `COCc1cc(=O)[nH]c(SC)n1`, 45% (active).
On to `O=C(C[n+]1cc(Br)cc2ccccc21)c1ccc(F)cc1`, for which the inhibition was 36.5% (active).
Under `COc1cc(-c2nnc(Cn3cc(C(F)(F)F)ccc3=O)o2)cc(OC)c1OC` stands 11.3% (inactive); under `OC(c1ccccc1)C(CN1CCOCC1)c1ccccc1` (stereo not given), -9.8% (inactive).
As for `COc1ccccc1N(CC(=O)Nc1c(C)n(C)n(-c2ccccc2)c1=O)S(=O)(=O)c1ccccc1`, the inhibition was -3.9% (inactive).
Under `CC(C)n1c(SCC(=O)Nc2ccccc2N2CCCCC2)nc2c1c(=O)n(C)c(=O)n2C` stands 0% (inactive); under `CCOc1ccccc1-c1nc(CN2CCC(C(=O)N3CCOCC3)CC2)c(C)o1`, 0.2% (inactive).
Under `COc1ccccc1C(=O)Nc1ccnn1C1CCN(C(=O)C(C)(C)C)CC1` stands -1.9% (inactive).
In the case of `O=S(=O)(NC1CCCC1)c1ccc(-n2cnnn2)cc1`, the inhibition is -2% (inactive).
Consider `COc1ccc(NC(=S)N2CCc3cc(OC)c(OC)cc3C2)cc1`, for which the inhibition is -2.2% (inactive).
As to `CCc1nc2ccc(C(=O)NC3CCN(Cc4ccccc4)CC3)cn2c1N(C)CCN1CCOCC1`, the inhibition is -2.5% (inactive).
Under `COc1ccccc1OCCC(=O)OCC(=O)NCc1ccccc1` stands -1.1% (inactive); under `CS(=O)(=O)N(CC(=O)N1CCOCC1)c1cccc(Cl)c1Cl`, -5.7% (inactive); under `O=C1N[C@@H](Cc2ccccc2)C(=O)N2[C@H]1C[C@]1(Br)c3ccccc3N(S(=O)(=O)c3ccccc3)[C@H]21`, -0.3% (inactive).
Under `Cc1ccc(NS(=O)(=O)c2ccc(-c3coc(C)n3)cc2)c(C)c1` stands -2% (inactive); under `NNc1nc2c(Cl)cccc2s1`, -1.6% (inactive); under `Cn1cc(CCC(=O)N2CCCC(C(=O)c3ccc(C(C)(C)C)cc3)C2)cn1` (stereo not given), -0.9% (inactive).
Take `CCCC(NC(=O)c1ccccc1)c1nc2ccccc2n1Cc1ccc(C(=O)OC)o1` (stereo not given): the inhibition is -3.6% (inactive).
For `O=C(O)c1ccc(S(=O)(=O)N2CCC(Cc3ccccc3)CC2)cc1`, the inhibition is -1.5% (inactive).
For `Cc1cc(NCc2cccnc2)no1`, the inhibition was 4.1% (inactive).
Under `CCc1ccccc1NC(=S)Nc1cc(OC)c(NC(=O)C(C)C)cc1OC` stands 5.6% (inactive).
In the case of `O=C(Nc1nnc(C2CC2)s1)C1=NN(C2CCS(=O)(=O)C2)C(=O)CC1` (stereo not given) it was 1.6% (inactive).
In the case of `CN(C)c1ccc(/C=C2\CC3C4CC=C5CC(O)CCC5(C)C4CCC3(C)C2=O)cc1` (stereo not given) it was 3.3% (inactive); in that of `COc1ccc(C(=O)Nc2nc(-c3ccc(OC)cc3)c(-c3ccc([N+](=O)[O-])cc3)s2)cc1`, 30.1% (active).
Consider `Cc1noc(C)c1CSc1nnc2ccc3ccccc3n12`, for which the inhibition is -0.1% (inactive).
For the compound `COc1cc(NS(=O)(=O)c2ccc(NC(=O)CN3C(=O)c4ccccc4C3=O)cc2)ncn1`, the inhibition is -2.5% (inactive).
Under `NS(=O)(=O)c1ccc(CCNC(=O)c2ccc(Cl)c(S(=O)(=O)N3CCCCCC3)c2)cc1` stands -0.9% (inactive); under `NC1=NC(=O)C(Cc2cccc(Cl)c2Cl)S1` (stereo not given), -6.2% (inactive).
In the case of `COc1ccccc1C1CCN(C(=S)Nc2ccc(Br)cc2)CC1` it was 49.5% (active).
As for `CCOC(=O)C1CCN(Cc2coc3ccc(Cl)cc3c2=O)CC1`, the inhibition is 0.9% (inactive).
In the case of `O=C(CCNC(=O)c1ccc([N+](=O)[O-])cc1)Nc1ccccc1N1CCOCC1` it was 3.7% (inactive).
For the compound `Cc1ccc(CSCCNC(=O)CN(c2ccc(F)cc2)S(C)(=O)=O)cc1`, the inhibition is 3% (inactive).
As for `CCCCC(=O)Nc1ccc2c(c1)C(=O)NC2=O`, the inhibition was -3.5% (inactive).
In the case of `O=c1oc2ccccc2c(CNc2ccccc2)c1[N+](=O)[O-]` it was 7.9% (inactive); in that of `C=C1C(=O)[C@]23C[C@H]1CCC2[C@@]1(C)C(C[C@@H]3O)[C@](C)(C(=O)O)CC[C@@H]1O` (stereo not given in full), 6% (inactive); in that of `COc1ccccc1NC(=S)N1CCC(NC(=O)C23CC4CC(CC(C4)C2)C3)CC1`, -7.9% (inactive).
In the case of `CC1(c2ccc(Cl)cc2)NC(=O)N(CC(=O)c2ccc3c(c2)OCO3)C1=O` (stereo not given) it was -2.8% (inactive).
In the case of `Fc1ccccc1OCCCCn1cncn1` it was 7.4% (inactive); in that of `COC(=O)CNS(=O)(=O)c1ccc(Cc2ccc(S(=O)(=O)NCC(=O)OC)cc2)cc1`, -2.1% (inactive).
Take `O=C(O)C1CCCN(CCC=C(c2ccccc2)c2ccccc2)C1` (stereo not given): the inhibition is -6.7% (inactive).
In the case of `O=[N+]([O-])c1ccc(C(S(=O)(=O)Cc2ccccc2)S(=O)(=O)Cc2ccccc2)cc1` it was -1.4% (inactive); in that of `CC(=O)c1ccc(N2C(=NC(=O)C(C)C)SC3CS(=O)(=O)CC32)cc1` (stereo not given), -2.5% (inactive); in that of `O=C(Nc1cccc(F)c1)[C@@H]1CCCN1`, 41.3% (active).
Under `NC1=NC(=O)S/C1=C\c1ccc(O)cc1` stands -0.1% (inactive); under `CC(C)(C)c1ccc(C(=O)N2CCN(CCNC(=O)C(=O)Nc3ccc(F)cc3)CC2)cc1`, -3.8% (inactive).
In the case of `CC(O)CN(Cc1ccc(Cl)cc1)CC(C)O` (stereo not given) it was 0.1% (inactive); in that of `Cc1ccc(-n2ncc3c2CC(C)(C)CC3NC(=O)CCc2cnn(C)c2)cc1` (stereo not given), 3% (inactive).
For `Cc1ccc(OCC(=O)N2CCN(C(=O)c3cccnc3)CC2)cc1`, the inhibition was -7.8% (inactive).
As for `COc1ccc(Br)cc1CN(C)CC(=O)Nc1cc(Cl)cc(Cl)c1`, the inhibition was -3.4% (inactive).
Under `Cc1cc(C)c(CN2CCN(C(=O)Cn3ccc(NC(=O)OCc4ccccc4)nc3=O)CC2)c(C)c1` stands -0.5% (inactive); under `CCOC(=O)C1CCCN(S(=O)(=O)c2ccc(-n3cnnn3)c(C)c2)C1` (stereo not given), 2.9% (inactive).
`COc1ccc(-c2nc3ccccc3n2CCC(C)C)cc1OC`: the inhibition is 0.7% (inactive).
In the case of `COCCn1c(N)c(NCc2ccccc2)c(=O)[nH]c1=O` it was -3.2% (inactive).
In the case of `O=C(CN1CCCCCC1)Nc1c(Cl)cc(Cl)cc1Cl` it was 37.6% (active); in that of `COc1cc(Cl)ccc1OCc1cc(C(=O)N2CC[C@@H]3CCCC[C@H]3C2)no1`, 0.9% (inactive); in that of `Nc1ncnc2c1cnn2C1CC(O)C(CO)O1` (stereo not given), -1.1% (inactive).
Under `COc1cc2c(cc1OC)C(C)N(S(=O)(=O)c1cnc(Cl)c(Cl)c1)CC2` (stereo not given) stands 3.2% (inactive).
For the compound `NCCCCCC(=O)N/N=C/c1ccc2nccnc2c1`, the inhibition was 43.2% (active).
In the case of `O=C(COc1ccc(Cl)cc1)NCc1nnc(SCC(=O)NCC2CCCO2)o1` (stereo not given), the inhibition is -1% (inactive).
`CNC(=O)c1nnn(-c2ccccc2)c1C(=O)NC`: the inhibition was -0.6% (inactive).
In the case of `CCCCNc1ccc(C(=O)Nc2cccc(C)n2)cc1[N+](=O)[O-]` it was -4.4% (inactive); in that of `CN(Cc1cn(Cc2ccc(C(F)(F)F)cc2)nn1)C1CN(Cc2cn(Cc3ccc(C(F)(F)F)cc3)nn2)S(=O)(=O)C1` (stereo not given), -0.1% (inactive).
Under `CCCCN(C(=O)c1ccc(S(=O)(=O)N2CCOCC2)cc1)C1CCS(=O)(=O)C1` (stereo not given) stands 0.4% (inactive).
Under `CC(=O)c1nn(-c2ccc(C)cc2)cc1C(=O)c1cccc(Br)c1` stands -8.2% (inactive).
As for `COC(=O)CSc1ncnc2c1cnn2-c1ccc(C)cc1C`, the inhibition was -4.4% (inactive).
In the case of `O=C(CN1CCN(c2ccccc2O)CC1)NC(=O)NCc1ccccc1` it was 50.8% (active); in that of `CCCCC(CC)CNCc1cccn1CCN1CCOCC1` (stereo not given), 9% (inactive); in that of `O=C(NCc1ccccc1Cl)NC(=O)c1csc([N+](=O)[O-])c1`, -4.7% (inactive).
Under `CC(C)C[C@@H]1Cc2[nH][nH]c(=O)c2[C@H](CCc2ccccc2)O1` stands -14.1% (inactive).
As to `CCCc1cc(=O)[nH]c(SCc2ccc(C#N)cc2)n1`, the inhibition is 2.2% (inactive).
In the case of `CCc1nn(CCCC(=O)Nc2ccc(C)c(C)c2)c(=O)c2cc3occc3n12` it was -0.7% (inactive); in that of `CCOC1=C2[C@H]([C@H]3C(=O)N(c4ccccc4)C(=O)[C@H]3C1)[C@@H](c1ccccc1)N(S(=O)(=O)c1ccc(C)cc1)[C@H]2c1ccccc1`, 4.4% (inactive).
Take `CCOC(=O)C1CCCN(C(=O)c2ccc(N(C)C)cc2)CC1` (stereo not given): the inhibition was -1.5% (inactive).
Under `COc1ccc(NC(=O)c2cn(CCC#N)nc2-c2ccc([N+](=O)[O-])cc2)cc1` stands -4.4% (inactive); under `CCCCN1CC(COc2ccccc2)Oc2cccc(F)c2S1(=O)=O` (stereo not given), -2.2% (inactive).
As for `COc1cc(OC)cc(-c2c(-c3cccs3)c3cc(-c4ccc(OC)cc4F)ccc3n2C)c1`, the inhibition is -3.2% (inactive).
As to `COC(=O)[C@H]1Cc2cnoc2C[C@]1(C)C(=O)O`, the inhibition is 4.2% (inactive).
